High-throughput results: PubChem, National Center for Advancing Translational Sciences (NCATS)
Sampled rows, rich in hits. Any-hit rate of the full collection: about 8.8%.
HPGD inh: inhibitors of human 15-hydroxyprostaglandin dehydrogenase (HPGD); P15428; purified HPGD, NADH fluorescence kinetic, PGE2 substrate; Potency, µM, for the others: at the highest dose activity change, negative = inhibition, most hits filed as inhibitors; 150,000 tested, 4.3% active; further: on the % scale 0 is the no-effect control and ±100 the full control effect
Target sequence (P15428 whole entry, looked up): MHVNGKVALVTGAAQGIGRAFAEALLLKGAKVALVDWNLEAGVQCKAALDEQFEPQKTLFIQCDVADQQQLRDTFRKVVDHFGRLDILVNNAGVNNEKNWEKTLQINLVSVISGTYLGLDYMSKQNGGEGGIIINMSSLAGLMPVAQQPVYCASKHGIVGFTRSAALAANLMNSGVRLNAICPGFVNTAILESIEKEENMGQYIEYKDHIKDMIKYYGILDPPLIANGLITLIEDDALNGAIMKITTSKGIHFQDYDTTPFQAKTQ
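NADH formation kinetics: reaction with 30 uM PGE2 and 1 mM NAD+ (final), 20 nM enzyme, Tris-HCl pH 8 with Tween 20, after 15 min compound preincubation at room temperature. Fluorescence change, last versus first of five reads.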
ALDH1A1 block: inhibitors of human aldehyde dehydrogenase 1A1. P00352. Purified ALDH1A1, NADH fluorescence, propionaldehyde substrate. Potency, µM (top dose mostly 75.3 µM), for inactives: at the highest dose activity, negative = inhibition, hits mostly inhibitors. 220,000 tested, 7.3% active. AID 1030;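 further: plate controls were no enzyme wells and a reference inhibitor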
Target sequence (P00352 whole entry, looked up): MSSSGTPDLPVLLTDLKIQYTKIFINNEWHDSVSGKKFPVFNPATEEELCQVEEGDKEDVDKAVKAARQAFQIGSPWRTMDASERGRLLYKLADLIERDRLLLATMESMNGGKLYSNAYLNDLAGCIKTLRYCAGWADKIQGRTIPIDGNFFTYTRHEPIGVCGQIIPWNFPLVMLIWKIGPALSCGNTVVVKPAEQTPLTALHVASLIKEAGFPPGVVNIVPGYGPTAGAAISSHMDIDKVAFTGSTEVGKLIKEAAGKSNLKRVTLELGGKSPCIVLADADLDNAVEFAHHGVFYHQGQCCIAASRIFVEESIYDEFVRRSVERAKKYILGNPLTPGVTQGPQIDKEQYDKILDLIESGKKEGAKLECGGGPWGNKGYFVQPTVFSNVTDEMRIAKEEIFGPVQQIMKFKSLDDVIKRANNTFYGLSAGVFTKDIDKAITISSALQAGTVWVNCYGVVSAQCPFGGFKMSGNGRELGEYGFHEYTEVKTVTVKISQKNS
HTT aggregate: mutant huntingtin aggregation inhibition; PC12 HttQ103-GFP aggregates, Acumen cytometry, 40 h; Potency, µM (top dose mostly 46.1 µM), without a hit: at the top dose activity change, negative = inhibition, usual class: inhibitors; 220,000 tested, 1.1% active; AID 1688; active means well fitted curve in the direction sought with a large enough effect; inconclusive means small, poorly fitted or top-dose-only effect, or another doubt; inactive means no such curve, though single readings can be large; an effect the other way counts as inactive or inconclusive; further: on the % scale 0 is the no-effect control and ±100 the full control effect; nearly all actives have a fitted effect of over 60% in size
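Huntingtin Q103 exon 1–GFP aggregates in induced PC12 cells (100 nM tebufenozide) were quantified by cytometry from lysates, with compounds dosed in titration.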
LMNA splice mod: modulators of lamin A splicing; HeLa LMNA splicing GFP/RFP minigene ratio, 48 h; Potency, µM (top dose mostly 46.1 µM), inactives show top-dose ratio change, negative = inhibition, hits mostly inhibitors; 200,000 tested, 0.01% active; AID 1487; active means well fitted inhibition curve with a large enough effect in the signal ratio, with a control signal flat, not every such curve was filed as active; inconclusive means small, poorly fitted or top-dose-only effect, or effect the other way, or a change in a side signal; the % refers to the signal ratio; further: on the % scale 0 is the no-effect control and ±100 the full control effect
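Read-out is the ratio of GFP to DsRed2 object intensity, acquired by 488 nm laser-scanning cytometry on HeLa lamin A-EGFP minigene reporter cells. Compound incubation 48 hrs at 37 °C in Opti-MEM with 2% FBS; DMSO 0.5% final.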
HTT ATP protect: cytoprotection in Huntington HTT-Q103 PC12 cell model; Potency, µM (series often up to 56.4 µM), inactives show cytoprotection (ATP increase), most hits filed as activators; 230,000 tested, 0.14% active; PC12 HTT-Q103 induced, cytoprotection, ATP luminescence, 40 h; active means well fitted curve in the direction sought with a large enough effect; inconclusive means small, poorly fitted or top-dose-only effect, or another doubt; inactive means no such curve, though single readings can be large; an effect the other way counts as inactive or inconclusive; further: % of control where 0% means no effect; nearly all actives have a fitted effect of over 45% in size
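PC12 cells with ecdysone-inducible HTT exon 1 Q103-GFP, induced with 100 nM tebufenozide and co-treated with library compounds in a dose series (1536-well, 1500 cells/well). Cytoprotection read as ATP content by ATPlite luminescence.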
Starred values were filed as active, the others as inactive; ? = inconclusive; · = no result shown; [ ] = remark or other dose. Unless noted, the call rests on the fitted dose curve; in most records, active means well fitted inhibition curve with a large enough effect (not every such curve was filed as active); inconclusive means small, poorly fitted or top-dose-only effect, or another doubt; inactive means no such curve, though single readings can be large or run the other way. Potency means the concentration at half of the fitted maximal effect.

SMILES	HPGD inh	ALDH1A1 block	HTT aggregate	LMNA splice mod	HTT ATP protect
CC(C)(C)NC(=O)c1ccc2nccnc2c1	-12%	0%	-14%	-6%	9%[10 µM]
CCOC(=O)c1cnn(-c2nc(OCC)cc(OCC)n2)c1C	1%	9%	-20%	-1%	·
CNC(=O)COc1ccc(Nc2nnc(C)c3ccccc23)cc1	·	·	-1%[9.22 µM]	·	-13%[10 µM]
COc1ccc(-c2cc(C(F)F)n3ncc(C(=O)N4CCCc5ccccc54)c3n2)cc1	·	11%	20%[9.22 µM]	17%[46 µM]	3%[10 µM]
Clc1ccccc1Nc1ncnc2c1nc1n2CCCCC1	·	·	·	-10%[46 µM]	·
CCOc1ccc(-c2nnc(SCc3nnc(-c4ccccc4)o3)n2-c2ccccc2F)cc1	13µM*	4%	?	6%	3%[4.97 µM]
O=C(Nc1ccc(Cc2ccncc2)cc1)c1cccc([N+](=O)[O-])c1	1.4µM*	7%	12%	?	10%[10 µM]
COC(=O)CSc1nc2ccc(NC(=O)CSc3nnnn3Cc3ccccc3)cc2s1	?	4.5µM*	0%	-3%	-18%
Cc1cc(-c2csc(N)n2)c(C)n1CCc1ccccc1	-4%	?	21%	2%	-13%
O=C(NCc1ccco1)c1cc2nc(C3CC3)cc(C(F)(F)F)n2n1	18µM*	?	-2%	?	-8%
O=C(COC(=O)C1CC2C=CC1C2)NCc1ccccc1Cl (stereo not given)	-14%	-4%	-13%	13%	-2%[10 µM]
O=C(N/N=C/c1ccc(COc2ccc(Br)cc2)o1)c1ccco1	-5%	-1%	18%	2%	·
COc1ccc(-n2cc(-c3ccc(OC(F)F)cc3)[n+]3c2CCCCC3)cc1	·	3%	16µM*	?	-5%[10 µM]
COc1cc(NC(=O)c2ccccc2F)c(OC)cc1NC(=O)CN1CCOCC1	·	25µM*	-8%[9.22 µM]	-22%[46 µM]	-3%[10 µM]
Cc1nc(C)c(-c2ccc(SCC(=O)Nc3ccccc3F)nn2)s1	·	·	·	-5%[46 µM]	·
O=C(c1ccccc1)N1CCC(c2nc3c(nnn3Cc3ccccc3Cl)c(=O)[nH]2)CC1	11µM*	?	?	6%	-17%
C#CCN1C(=O)C(O)(CC(=O)/C=C/c2ccco2)c2ccccc21 (stereo not given)	·	1.6µM*	-2%	?	-26%
Cc1ccc(OCC(=O)NNC(=O)C2CCCO2)c(C)c1 (stereo not given)	·	-2%	-9%	17%[46 µM]	-11%
CC(C)N(Cc1cc2ccccc2[nH]c1=O)C(=O)c1ccco1	·	18µM*	7%	·	-28%
Cc1nc(N)c(C#N)c(-c2cccnc2)c1C	-11%	1%	6.3µM*	-11%	1%[10 µM]
O=C(CSc1ccc(F)cc1)N1CCC(c2nc3ccccc3s2)CC1	-21%	7.1µM*	-1%	12%	-67%
CC(=O)n1cc(-c2ccncc2)c2ccccc21	-9%	-1%	?	-4%	13%
CCCCNC(=O)Cn1cnc2c(cnn2-c2ccc(C)c(C)c2)c1=O	-25%	16%	-2%	?	-4%[10 µM]
CCOC(=O)CC1CCCCN1Cc1cn[nH]c1-c1ccc(F)cc1F (stereo not given)	·	13%	2%[9.22 µM]	?	2%[10 µM]
NS(=O)(=O)c1cccc(NC(=O)CSc2nc3ccccc3c(=O)n2CCCN2CCOCC2)c1	-2%	19%	16%	-1%	-5%[10 µM]
SMILES	HPGD inh	ALDH1A1 block	HTT aggregate	LMNA splice mod	HTT ATP protect
COc1ccc(-c2cc(C(F)(F)F)n3nc(C(=O)N4CCCC4)cc3n2)cc1	?	?	7%	-2%	-23%
CCOC(=O)C1(CCCc2ccccc2)CCN(C(=O)c2cnn(CC)c2)CC1	·	?	-3%[9.22 µM]	16%[46 µM]	-6%[10 µM]
CS(=O)(=O)c1nc(-c2ccccc2)cc(C(F)(F)F)n1	?	9%	4.5µM*	?	?
CN1/C(=C\C(=S)NC(=O)c2cccc(Br)c2)C(C)(C)c2ccccc21	·	1µM*	-31%	?	18%[10 µM]
O=C(Nc1ccccc1)N1CC[C@@]2(CCCN(C(=O)c3cnccn3)C2)C1	-8%	12%	·	·	?
Cc1ccc(S(=O)(=O)/C(C#N)=C/c2c(N3CCN(C)CC3)nc3c(C)cccn3c2=O)cc1	?	?	-3%	7%	-10%
CN(C)CCOc1nc(-c2ccccc2)nc2c1oc1ccccc12	-16%	0%	22µM*	?	-44%
NS(=O)(=O)c1ccc(NC(=S)NCc2ccccc2)cc1	20µM*	20µM*	5%	2%	-6%[10 µM]
CCSCCc1nnc(NC(=O)Nc2cccc(C(F)(F)F)c2)s1	-4%	11%	11µM*	?	-11%[1.9 µM]
CSc1ccccc1C(=O)NCc1ccc2c(c1)OCO2	0.5µM*	13%	7%	31%	-3%[1.9 µM]
COc1ccc(-n2nc(C(=O)N3CCCCC3)c3ccccc3c2=O)cc1	-5%	7%	2.8µM*	-3%	10%
CCOc1cc(S(=O)(=O)Nc2ccc(Cl)cn2)ccc1Cl	0%	-12%	-18%	-4%	11%[10 µM]
O=C(Nc1ccc(OCC(=O)N2CCOCC2)cc1)c1cncc(Br)c1	-8%	2%	11µM*	-7%	·
COC(=O)c1sccc1S(=O)(=O)N(CC(=O)Nc1ccccc1)c1ccccc1	·	·	·	-4%[46 µM]	·
O=C(NCc1ccc(Cl)cc1)C1(c2cccs2)CCOCC1	·	·	·	-4%[46 µM]	·
COC(=O)c1cc(OC)c(OC)cc1NC(=O)c1c(-c2ccccc2Cl)noc1C	-12%	28µM*	13%	9%	-36%
O=[N+]([O-])c1cccc(Cl)c1Cl	-12%	-1%	·	·	7%
CC1CN(c2ccccc2)C(=O)CS1 (stereo not given)	16µM*	15µM*	-6%	12%	4%
Cc1ccc(NC(=O)c2cc(C(C)(C)C)nn2Cc2ccccc2)cc1	·	-5%	-17%[9.22 µM]	·	-9%[10 µM]
CC12C=C(/C=C/c3ccc(C(F)(F)F)cc3)C(C)(C1)C(c1ccc(C(F)(F)F)cc1)CC2=O (stereo not given)	·	10%[13.5 µM]	·	·	-7%[10 µM]
O=C(CCN1C(=O)C2(OCCO2)c2ccccc21)c1ccccc1	-6%	-1%	10%	2%	-19%
Cc1ccc(NC(=S)Nc2cccc(S(=O)(=O)Nc3c(C)n(C)n(-c4ccccc4)c3=O)c2)cc1	·	?	5%	·	·
Nc1ncnc2c1nc(Br)n2C1O[C@H]2COP(=O)(O)O[C@@H]2C1O (stereo not given in full)	-6%	3%	·	?	·
CCN(CC)C(=O)c1sc(NC(=O)c2cccnc2)c(C(=O)OC)c1C	20µM*	?	-13%	-1%	-1%[10 µM]
COc1ccc(C)cc1-n1nnnc1SCC(=O)Nc1cc(C)on1	-4%	2µM*	-16%	-10%	23%[1.9 µM]
CC(=O)Nc1ccc(N2C(=O)CC(Sc3nc4ccccc4s3)C2=O)cc1 (stereo not given)	·	0.71µM*	11%[9.22 µM]	·	-27%
